The values below come from PubChem BioAssay AID2284138 (EPA ToxCast).

Molecules are shown by their SMILES. Inconclusive results are not listed. Active and inactive are the calls of the source. The calls were made as follows: active = hit-call score of the fitted dose curve at least 0.9, where 1 is the maximum; inactive = score below 0.9.

The target in this test is human ROCK1 AGC Kinase, ROCK1 (gene 6093) (UniProt Q13464). The test can be described thus: ERF_FR_ENZ_hROCK1: Eurofins (ERF) Enzymatic Radiometric [Km ATP] KinaseProfiler LeadHunter Assay for human ROCK1 AGC Kinase. As to the method: ERF_FR_ENZ_hROCK1 is a biochemical, single-readout assay that uses extracted gene-proteins in a cell-free assay. Measurements were taken 0.33 hour after chemical dosing in a 96-well plate. See ROCK1 Human AGC Kinase Enzymatic LANCE Assay [Km ATP], Cerep.ERF_FR_ENZ_hROCK1 is an assay component calculated from the ERF_FR_ENZ_hROCK1 assay. It is designed to measure enzyme activity using a type of enzyme reporter as detected by fluorescence intensity with LANCE technology.Data from the assay component ERF_FR_ENZ_hROCK1 was analyzed at the assay endpoint, ERF_FR_ENZ_hROCK1, in the positive analysis fitting direction relative to DMSO as the negative control and baseline of activity. Using a type of enzyme reporter, loss-of-signal activity can be used to understand changes in enzymatic activity as they relate to gene ROCK1. To generalize the intended target to other relatable targets, this assay endpoint is annotated to the kinase intended target family, where the subfamily is serine/threonine kinase.
Sequence of human ROCK1 AGC Kinase, ROCK1 (gene 6093) (Q13464 whole entry, looked up): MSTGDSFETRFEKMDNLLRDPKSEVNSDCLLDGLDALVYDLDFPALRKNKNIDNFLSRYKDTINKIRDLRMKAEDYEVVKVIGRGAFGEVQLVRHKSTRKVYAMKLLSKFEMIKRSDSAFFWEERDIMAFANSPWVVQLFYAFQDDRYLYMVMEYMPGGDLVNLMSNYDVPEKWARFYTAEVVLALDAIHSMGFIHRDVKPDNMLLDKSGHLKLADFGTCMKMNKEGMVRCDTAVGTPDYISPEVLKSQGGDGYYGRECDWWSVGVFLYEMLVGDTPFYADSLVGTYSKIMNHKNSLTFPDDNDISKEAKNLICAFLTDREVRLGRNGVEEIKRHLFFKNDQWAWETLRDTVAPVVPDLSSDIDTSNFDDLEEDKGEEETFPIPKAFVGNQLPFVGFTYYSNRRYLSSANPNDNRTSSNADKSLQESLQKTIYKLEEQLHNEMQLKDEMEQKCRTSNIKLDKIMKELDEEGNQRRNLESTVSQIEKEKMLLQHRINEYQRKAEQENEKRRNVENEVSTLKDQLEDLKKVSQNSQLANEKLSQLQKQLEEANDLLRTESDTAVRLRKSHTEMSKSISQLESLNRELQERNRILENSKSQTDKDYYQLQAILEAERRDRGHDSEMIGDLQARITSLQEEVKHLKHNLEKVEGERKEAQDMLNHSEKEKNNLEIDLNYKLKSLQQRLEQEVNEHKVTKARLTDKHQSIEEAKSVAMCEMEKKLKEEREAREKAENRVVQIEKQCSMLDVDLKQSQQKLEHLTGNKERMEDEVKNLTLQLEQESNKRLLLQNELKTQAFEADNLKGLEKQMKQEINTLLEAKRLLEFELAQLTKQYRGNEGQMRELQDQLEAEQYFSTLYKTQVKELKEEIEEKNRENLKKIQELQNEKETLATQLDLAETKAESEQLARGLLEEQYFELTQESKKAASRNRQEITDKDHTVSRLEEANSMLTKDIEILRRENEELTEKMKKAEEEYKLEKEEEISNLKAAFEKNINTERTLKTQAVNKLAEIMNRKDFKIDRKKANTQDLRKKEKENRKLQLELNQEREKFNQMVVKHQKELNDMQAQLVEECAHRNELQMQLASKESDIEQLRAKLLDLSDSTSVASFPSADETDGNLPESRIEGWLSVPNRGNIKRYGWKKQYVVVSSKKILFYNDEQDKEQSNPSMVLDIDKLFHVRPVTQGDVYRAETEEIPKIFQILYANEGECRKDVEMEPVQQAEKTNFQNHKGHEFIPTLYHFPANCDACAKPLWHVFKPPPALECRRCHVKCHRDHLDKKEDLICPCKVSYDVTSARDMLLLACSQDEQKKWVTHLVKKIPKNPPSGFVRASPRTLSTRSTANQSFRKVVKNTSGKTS
ROCK-I (h) is incubated with 8 mM MOPS pH 7.0, 0.2 mM EDTA, 30 uM […], 10 mM MgAcetate and [gamma-33P]-ATP (specific activity and concentration as required). The reaction is initiated by the addition of the Mg/ATP mix. After incubation for 40 minutes at room temperature, the reaction is stopped by the addition of phosphoric acid to a concentration of 0.5%. […]
For the compound `O=C(/C=C/c1ccc(O)cc1)CC(=O)/C=C/c1ccc(O)cc1`, the call was inactive.

As for `COc1cc(CCC(=O)CC(=O)CCc2ccc(O)c(OC)c2)ccc1O`, the compound was called inactive.
